Data from PubChem BioAssay AID1030 (National Center for Advancing Translational Sciences (NCATS), 2008).
Out of some 220,000 compounds screened, about 16,000 (7.3%) were called active. Entries that show only a call come without a potency. Not shown: some 25% with an inconclusive outcome. The sample holds actives, similar compounds and a random draw of the others, so the mix is not that of the screen. Values without a mark were called inactive. Calls come from the whole dose curve; as a rule, active = well fitted inhibition curve with a large enough effect (not every such curve was filed as active); inconclusive = small, poorly fitted or top-dose-only effect, or another doubt; inactive = no such curve, though single readings can be large or run the other way.

Molecular target: Aldehyde dehydrogenase 1A1 (Homo sapiens) (UniProt P00352)
Sequence (P00352 whole entry, looked up): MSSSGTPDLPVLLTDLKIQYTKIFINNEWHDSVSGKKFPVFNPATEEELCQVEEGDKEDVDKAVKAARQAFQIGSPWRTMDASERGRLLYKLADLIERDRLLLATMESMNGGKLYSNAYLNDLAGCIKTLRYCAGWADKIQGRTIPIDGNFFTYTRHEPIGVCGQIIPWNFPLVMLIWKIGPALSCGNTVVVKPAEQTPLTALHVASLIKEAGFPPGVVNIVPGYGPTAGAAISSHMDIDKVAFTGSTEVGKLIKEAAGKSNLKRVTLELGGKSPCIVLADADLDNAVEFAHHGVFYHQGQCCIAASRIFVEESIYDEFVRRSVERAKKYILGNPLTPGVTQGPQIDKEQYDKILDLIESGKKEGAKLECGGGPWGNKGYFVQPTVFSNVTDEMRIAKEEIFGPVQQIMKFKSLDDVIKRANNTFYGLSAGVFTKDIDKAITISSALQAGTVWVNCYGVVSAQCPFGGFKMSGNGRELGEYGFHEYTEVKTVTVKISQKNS
Test: qHTS Assay for Inhibitors of Aldehyde Dehydrogenase 1 (ALDH1A1)
Details: Purified ALDH1A1, NADH fluorescence, propionaldehyde substrate; series mostly up to 75.3 µM
Potency is the fitted concentration of half-maximal effect.

Structure (SMILES) | Potency | activity, negative = inhibition
Cc1ccc(NC(=O)C(=O)NCc2ccc(/C=N/NC(=O)c3c(C)nc4cc(C)ccn34)o2)cc1 | inactive | –
FC(F)Oc1ccc(NC(=S)NCc2ccco2)cc1Cl | 14.1 µM (active) | –
CCn1c(SCC(=O)N/N=C/C=C/c2ccccc2[N+](=O)[O-])nnc1-c1ccccc1 | 7.94 µM (active) | –
COc1cccc(CC(=O)N2CCCC(CCC(=O)N3CCN(c4ccccn4)CC3)C2)c1 (stereo not drawn) | inactive | –
CC(=O)NC1C(Oc2ccc(C=O)cc2)OC(COC(C)=O)C(OC(C)=O)C1OC(C)=O (stereo not drawn) | 3.55 µM (active) | –
COCCNC(=O)c1ccccc1NS(=O)(=O)c1ccc(C)c([N+](=O)[O-])c1 | inactive | –
O=C(/C=C/c1cccs1)NCc1cccnc1 | inactive | –
COC(=O)c1cn(C(=O)c2ccc(Cl)cc2)c2ccccc12 | inactive | –
COCCn1c(CN(Cc2ccccc2)Cc2ccccc2)nc2c1c(=O)n(C)c(=O)n2C | inactive | –
COc1ccc(-c2nc3cc([N+](=O)[O-])ccc3o2)cc1OC | inactive | –
CCn1c(SCc2cc(=O)n3ccsc3n2)nc2ccccc21 | inactive | –
COc1ccc(-n2nnnc2SCc2nc(N)nc(N3CCOCC3)n2)cc1 | inactive | –
Oc1ccc(N=Nc2nccs2)c(O)c1 | inactive | –
O=C(CCC(=O)c1cccs1)NC1CCCCCC1 | inactive | –
COCCn1nnnc1C(c1ccccc1Cl)N1CCN(c2ccccc2OC)CC1 (stereo not drawn) | inactive | –
CCC(CC)NC(=O)CSc1nnc(-c2c[nH]c3ccccc23)o1 | inactive | –
Cc1cc(C)n(CCNCc2c(C(=O)N3C[C@@H](C)O[C@@H](C)C3)nc3ccc(Cl)cn23)n1 | inactive | –
N#CCSc1nc2ccccc2c(=O)n1-c1ccccc1 | 12.6 µM (active) | –
CCOCCCn1c(NN)nc2ccccc2c1=O | inactive | –
O=C1N/C(=N\N=C\c2ccco2)SC1Cc1ccc(F)cc1 (stereo not drawn) | inactive | –
Cc1cccc(N(C(=O)Cc2cccs2)C(C(=O)NCc2ccco2)c2ccncc2)c1 (stereo not drawn) | inactive | –
CCOC(=O)c1c(NC(C)=O)sc2c(O)c(Br)ccc12 | inactive | –
Cc1cccc(CSc2nnc(C)c(=O)n2N)c1 | inactive | –
N#Cc1ccccc1-n1c(N)c(C(=O)N2CCCC2)sc1=S | 11.2 µM (active) | –
COc1ccc(C(=O)COC(=O)c2nn(C)c(=O)c3ccccc23)c(OC)c1 | inactive | –
CC(=O)Nc1ccc(S(=O)(=O)Oc2ccc(/C=N/N=C3/NC(=O)C(CC(=O)O)S3)cc2)cc1 (stereo not drawn) | inactive | –

Structure (SMILES) | Potency | activity, negative = inhibition
CCOC(=O)C1=C(C)N=C2c3ccccc3C(=O)C2C1c1ccc(Br)cc1 (stereo not drawn) | inactive | –
CC(NC(=O)CC1SC(N)=NC1=O)c1ccccc1 (stereo not drawn) | inactive | –
CS(=O)(=O)n1nc(-c2ccco2)nc1N | inactive | –
O=C(CN1CCN(c2ccc(Cl)cc2)CC1)N1CCCC1 | inactive | –
O=C(Nc1ccc(Sc2ccc(Br)cc2)cc1)c1ccco1 | inactive | –
COCCNc1nc2nonc2nc1N(C)Cc1ccc(C)cc1 | inactive | –
Cc1c(NC(=S)Nc2ccccc2)c(=O)n(-c2ccccc2)n1C | inactive | –
CCOC(=O)CN1C(=O)C(O)(CC(=O)c2ccccn2)c2ccccc21 (stereo not drawn) | 0.224 µM (active) | –
Cc1nnc(N/N=C/c2ccccn2)[nH]c1=O | inactive | –
Cc1c(O)c(Br)c(C)c(O)c1Br (tested in a mixture with another compound) | 1.12 µM (active) | –
CC(/C=C/C1(O)C(C)CC(=O)CC1(C)C)OC1OC(CO)C(O)C(O)C1O (stereo not drawn) | inactive | –
CCCCCCCC1=Cc2ccc(F)cc2C(C(C(=O)OC)C(=O)OC)N1C(=O)OC (stereo not drawn) | inactive | –
CC1CCC(C(C)C)C(=O)/C1=C\c1ccc(NC(=O)CCC(=O)O)cc1 (stereo not drawn) | inactive | –
CC1=C/C(=N\S(=O)(=O)c2ccccc2)C(C(C)C)=CC1=O | inactive | –
O=C(O)c1ccc2c(c1)C(=O)N(NC(=O)c1ccc(O)cc1)C2=O | inactive | –
CC1CC(C)CN(CC(=O)Nc2ccc(S(N)(=O)=O)cc2)C1 (stereo not drawn) | 8.91 µM (active) | –
O=C1CN(C(=O)COC(=O)c2cnc(Cl)c(Cl)c2)c2ccccc2N1 | 1.26 µM (active) | –
CN1CCN(c2ccc(NC(=O)c3ccc4c(c3)OCCO4)cc2Cl)CC1 | inactive | –
O=C(CSc1nnc2ccccn12)c1ccccc1 | 10 µM (active) | –
C/C(=N/NC(=O)CCc1ccccc1)c1ccco1 | inactive | –
O=S(=O)(Nc1ncccn1)c1ccc(NS(=O)(=O)c2cccc(Cl)c2Cl)cc1 | inactive | –
CN(C)S(=O)(=O)c1ccc2oc(SCC(=O)Nc3ccccc3F)nc2c1 | inactive | –
Cc1noc(C)c1S(=O)(=O)Nc1cc(C(F)(F)F)ccc1N1CCOCC1 | inactive | –
CCOC(=O)NC(=O)C(=CNc1cccc(OC)c1)C(=O)NC(=O)OCC | inactive | –
Cn1c(SCc2c(F)cccc2Cl)nnc1-c1cnccn1 | 12.6 µM (active) | –
CC(NC(=O)c1ccc(N2CCNCC2)c([N+](=O)[O-])c1)C12CC3CC(CC(C3)C1)C2 (stereo not drawn) | inactive | –

Structure (SMILES) | Potency | activity, negative = inhibition
CCOc1cccc(/C=N/NC(=S)NCCN2CCOCC2)c1O | inactive | –
O=C(CSc1nnc(-c2ccco2)n1CC1CCCO1)c1ccccc1 (stereo not drawn) | 25.1 µM (active) | –
O=C(NCC(O)c1ccc([N+](=O)[O-])cc1)C1CCCCC1 (stereo not drawn) | inactive | –
COC(=O)c1cccc([N+](=O)[O-])c1CS(=O)(=O)c1ccc(C)cc1 | inactive | –
CN1CCN(S(=O)(=O)c2ccc(N3CCN(S(=O)(=O)c4cccs4)CC3)nc2)CC1 | inactive | –
CCOC(=O)CCNC(=O)N1CCCC(C(=O)c2ccccc2SC)C1 (stereo not drawn) | inactive | –
CN(C)NC(=O)C(NC(=O)c1ccc(N)cc1)C12CC3CC(CC(C3)C1)C2 (stereo not drawn) | inactive | –
O=C(NCCN1CCOCC1)Nc1cccc(Cl)c1 | inactive | –
CC1(C)CCc2nc(SCc3ccccc3)c(C#N)cc2C1 | inactive | –
COc1ccc(NC(=O)COC(=O)c2ccncc2)c(OC)c1 | inactive | –
COc1ccc(C(=O)NC(=S)Nc2ccc(N3CCCC3)cc2)cc1OC | 3.55 µM (active) | –
COc1ccccc1NC(=O)/C=C/C(=O)O | inactive | –
C[C@@H](C(=O)N1CCNCC1)n1cc(CCC(=O)O)nn1 | inactive | –
OC(COCCC12CC3CC(CC(C3)C1)C2)CN1CCCCC1 (stereo not drawn) | 20 µM (active) | –
Cc1ccc(CC(=O)Nc2cccc(C#N)c2)cc1 | inactive | –
O=C(CSc1nnc(C2CC2)n1Cc1ccccc1)Nc1cccnc1Cl | inactive | –
CCOC(=O)C1(CCOC)CCN(Cc2ccc(C(=O)OC)cc2)CC1 | inactive | –
O=C(Nc1cccnc1)c1ccc(Cl)cc1[N+](=O)[O-] | inactive | –
Cc1ccc(CN2CCN(Cc3ccc(OCCO)cc3)CC2CCO)o1 (stereo not drawn) | inactive | –
CSCCC(=O)N1CCCC(CNC(=O)c2ccccc2Cl)C1 (stereo not drawn) | inactive | –
Cc1cccc(NC(=O)c2cccc(C(F)(F)F)c2)c1 | inactive | –
Cc1ccc(OCCCn2c(=O)oc3ccccc32)cc1 | inactive | –
Cn1c(CO)cnc1SCc1ccccc1 | inactive | –
CCOc1ccc(NS(=O)(=O)c2ccc(C)c(C(N)=O)c2)cc1 | inactive | –
CCCC(=O)C1CCN(Cc2ccccc2)CC1 | inactive | –
CCCCN(CC)CCNC(=O)CCNC(=O)Cn1ccc2ccccc2c1=O | inactive | –

Structure (SMILES) | Potency | activity, negative = inhibition
CC(=O)N/N=C/c1cc2c(cc1[N+](=O)[O-])OCO2 | inactive | –
CC(=O)Nc1ccc(CN2CCN(Cc3ccc(F)c(F)c3)C(CCO)C2)cc1 (stereo not drawn) | inactive | –
O=C(C1CCN(C2CCN(Cc3cccc4c3OCO4)CC2)CC1)N1CCOCC1 | inactive | –
O=C(c1cc(=O)c2ccccc2o1)N1CCN(c2ccccc2)CC1 | inactive | –
COC(=O)CCCC1=CC2=CC(=O)C(C)(OC(=O)c3cccs3)C(=O)C2=CN1CC1CC1 (stereo not drawn) | – | -4.48% [at 13.5 µM]
N#Cc1c(-c2ccc(F)cc2)nc(-c2ccccc2)[nH]c1=O | inactive | –
CCOc1ccc(-n2cnc3c(=O)[nH]c(N)nc32)cc1 | inactive | –
COc1ccccc1C(c1nnnn1C(C)(C)C)N1CCN(Cc2ccccc2)CC1 (stereo not drawn) | 20 µM (active) | –
CC(CO)NCC12CC3CC(CC(C3)C1)C2 (stereo not drawn) | inactive | –
Nc1nnc(SCC(=O)Nc2ccc3nc(SCC(=O)Nc4ccccc4)sc3c2)s1 | inactive | –
CCC1=C(C(=O)OC)C(c2cc(OC)ccc2OC)C(C#N)=C(N)O1 (stereo not drawn) | 17.8 µM (active) | –
COc1ccc(-c2nnn(Cc3nc(N)nc(N4CCCCC4)n3)n2)cc1 | 0.562 µM (active) | –
COn1c(-c2ccc(Cl)cc2Cl)nc2ncccc21 | inactive | –
CCOC(=O)C1(Cc2ccccc2C(F)(F)F)CCN(C(=O)c2cc(C)n(C)n2)CC1 | inactive | –
COCCN(CCOC)S(=O)(=O)c1ccc(/C(O)=C(\C#N)c2nc3ccccc3[nH]2)cc1 | inactive | –
c1ccc2c(C[n+]3csc4ccccc43)cccc2c1 | 10 µM (active) | –
CC(=O)c1c(C)[nH]c(C(=O)NCc2ccc(C)cc2)c1C | inactive | –
CCNC(=S)NNC(=O)C1CCN(Cc2ccccc2)CC1 | inactive | –
CCN1CCC(=NNC(=O)c2ccc(C)c([N+](=O)[O-])c2)CC1 | 4.47 µM (active) | –
CCCCNC(=O)CCNC(=O)c1ccc(C(C)(C)C)cc1 | inactive | –
CN(/C(=N/S(=O)(=O)c1cccs1)c1ccccc1)c1ccc(O)cc1 | inactive | –
Cc1ccccc1NC(=O)CN1C(=O)N/C(=C\c2cccn2-c2cccc(C(=O)O)c2)C1=O | inactive | –
O=C(c1ccc(F)cc1)n1c(=S)nc2ccccn21 | 25.1 µM (active) | –
O=C(NCc1ccccc1Cl)c1csc2c1CCCCC2 | inactive | –
COc1ccccc1C(=O)Nn1c(-c2cccs2)nc2ccccc2c1=O | inactive | –
